The campaign covered roughly 360,000 compounds. About 2,400 (0.67%) were called active.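 How the source made its calls: active means inhibition above about 55% (limit read from the data); inconclusive means no clear call, values can overlap the other calls; inactive means the rest.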 The full list was thinned out, with actives kept by preference.

The assay is described as follows: LAMP-1 surface exposure blockers, TALL-104 cells – cell-based, flow cytometry, MLPCN library, primary screen (AID 651702). Particulars: TALL-104 LAMP-1 surface exposure, at 10 µM, hits give high values, cells stimulated with thapsigargin and PMA. For orientation: In flow cytometry, cells or beads pass a laser one at a time.
One may read the inhibition as the drop in the measured response relative to a control, in per cent. For `Cc1cccc(-n2c(Cc3cc(=O)[nH]c(=O)[nH]3)nnc2SCC(=O)Nc2cccc(C(F)(F)F)c2)c1`, the inhibition is -9.1% (inactive). In the case of `Cc1nc(C(=O)Nc2ccc(Cl)cc2)sc1C1(C)CC(c2ccccc2)=NO1` (centres undefined) it was 1.2% (inactive); in that of `COc1ccc(S(=O)(=O)N2CCN(CC(=O)N3CCNC3=O)CC2)cc1OC`, -0.1% (inactive); in that of `COc1cc(C(=O)Nc2cc(C(F)(F)F)ccc2N2CCOCC2)ccc1O`, -2.1% (inactive). In the case of `COc1ccc(-c2cc(NC=O)c3ncc(-c4ccccc4)n3c2)cc1OC` it was 81.8% (active); in that of `COc1cc(OC)cc(-c2c(-c3ccc(F)cc3)c3cc(-c4ccc5cc[nH]c5c4)ccc3n2C)c1`, -0.5% (inactive); in that of `NC(=S)NN=C1CCCC(C(F)(F)F)C1` (centres undefined), -3% (inactive). Regarding `CCNC(=O)COC(=O)CCNC(=O)c1cccc(C)c1`, the inhibition was -0.6% (inactive). The same measure for `COc1cc(OC)c2c(-c3cccc(-c4cccc(N)c4)c3)cc(=O)oc2c1`: 4.4% (inactive).

For `CC(C)Cn1c(N)c(C(=O)NCc2cccs2)c2nc3ccccc3nc21`, the inhibition was 59.6% (active). The same measure for `CCN1CCN(CCNC(=O)c2ccc3c(c2)NC(=O)/C(=C\c2cccc(Cl)c2)S3)CC1`: 10.1% (inactive); for `COc1ccccc1CN1CCN(Cc2cc(OC)c(OC)cc2OC)CC1`: 4.3% (inactive); for `Cc1cccc2sc(N(CCCN(C)C)C(=O)CCS(=O)(=O)c3ccccc3)nc12`: 90.8% (active). The same measure for `Cc1ccc(NC(=S)N2CCCC(c3ccccc3)=N2)cc1`: 2.5% (inactive); for `CCOc1ccc(S(=O)(=O)N2CCN=C2Cc2ccccc2)cc1C`: 1.2% (inactive); for `COc1ccc2sc(-c3ccc(N(C)C)cc3)c(-c3ccc4cc[nH]c4c3)c2c1`: 72% (active). With `CCCCC(CC)CNCc1cccn1CCN1CCOCC1` (centres undefined), the inhibition was 19.8% (inactive).

`COc1ccc(/C=C(\C#N)c2c[nH]c3ccccc23)cc1`: the inhibition is 90.4% (active). For `Cc1ccccc1CSCCNC(=O)c1ccc(N(C)S(=O)(=O)c2ccccc2)cc1`, the inhibition is 6.2% (inactive).

As to `O=C(CNCc1ccc(Cl)cc1)Nc1cccc(C(=O)O)c1`, the inhibition is 2.8% (inactive). In the case of `CCOC(=O)CSc1nc2c(sc(=S)n2CCc2ccccc2)c(=O)n1Cc1ccco1` it was 55.7% (active); in that of `O=C(CN1C(=O)NC2(CCc3ccccc32)C1=O)NC1CCCCC1` (centres undefined), -1.5% (inactive). In the case of `CN1CCN(CCCCOc2cccc3ccccc23)CC1` it was 24.7% (inactive). The same measure for `Brc1cc(Br)c(Oc2cc(Br)c(Br)cc2Br)cc1Br`: 0.4% (inactive); for `COc1ccc(CC(N)c2csc(NC(=O)Nc3ccc(C(C)C)cc3)n2)cc1` (centres undefined): 67.4% (active). In the case of `CN1CCN(NC(=O)Nc2ccc(Br)cc2)CC1`, the inhibition is -2% (inactive). The same measure for `Cc1cccc(N(C)C(=O)c2cc(S(=O)(=O)N3CCCCC3)c[nH]2)c1`: -3.8% (inactive).

As to `COc1c(C)cc(C(=O)C2CCCN(S(=O)(=O)c3c(C)noc3C)C2)cc1C` (centres undefined), the inhibition was -1.1% (inactive).

Take `Cc1cnc(C(=O)OCc2c(C)cc(C(C)(C)C)cc2C)cn1`: the inhibition was 63.8% (active). `CCOc1ccc(OCCSc2nc3ccccc3n2CC(=O)O)cc1`: the inhibition was -4.7% (inactive). In the case of `Cc1ccc(-c2cnc(NC(=O)CCC(=O)N(C)Cc3ccccc3)n2C)cc1`, the inhibition was -1.9% (inactive). For the molecule `COc1cccc(CN(C)CC2CCCN(CCc3ccc(Cl)cc3)C2)c1OC` (centres undefined), the inhibition was 75.1% (active).

Turning to `CC1CN(C2CCN(C(=O)COc3ccccc3)CC2)CC(C)O1` (centres undefined), the inhibition was -2.5% (inactive). Turning to `COc1ccc(S(=O)(=O)NCC(c2ccco2)N2CCOCC2)cc1` (centres undefined), the inhibition was -1.5% (inactive).

On to `O=S(=O)(Nc1ccc(OC(F)(F)F)cc1)c1cccc2nonc12`, for which the inhibition is -6.5% (inactive). Take `COc1ccc(NS(=O)(=O)c2cc(NC(=O)CC(=O)c3ccc([N+](=O)[O-])cc3)ccc2C)cc1`: the inhibition is -16.7% (inactive). In the case of `CCOc1ccc(NC(=O)CN(C)C(=O)CCSc2ccc(F)cc2)cc1OCC` it was 14.3% (inactive); in that of `Cc1c(CN2CCC(CO)(CCOc3ccccc3)CC2)[nH]c2ccc(Cl)cc12`, 64.1% (active). Consider `CC(C)CN1CC(C)C(=O)N(c2ccccc2)C1=S` (centres undefined), for which the inhibition was 1.4% (inactive).

Take `Cc1ccc(C(=O)O)cc1-c1ccc(/C=C2\SC(=O)N(CC(=O)Nc3ccc4c(c3)OCO4)C2=O)o1`: the inhibition was -0.4% (inactive). In the case of `COc1ccc(OCc2nnc3n2N=C(c2ccccc2)C(CC(=O)O)S3)cc1` (centres undefined) it was 32.9% (inactive); in that of `Cc1nc(-c2ccc(Cl)cc2)sc1C1(C)CC(c2ccc(Br)cc2)=NO1` (centres undefined), 56.1% (active); in that of `O=C(CN1C(=O)/C(=C\c2ccc(C(F)(F)F)cc2)Sc2ccccc21)NCc1ccco1`, -0.7% (inactive). The same measure for `COc1ccc(C)cc1NC(=O)C(OC(=O)c1cccc(S(=O)(=O)N(C)c2ccccc2)c1)c1ccccc1` (centres undefined): 0.3% (inactive); for `CC(CCc1ccccc1)NC(=O)COC(=O)c1ccc(F)cc1` (centres undefined): 6% (inactive). Regarding `O=C(CCn1nnc2ccccc21)OCC(=O)c1ccc([N+](=O)[O-])cc1`, the inhibition is -4.6% (inactive).

As to `CC(=O)C[C@@H](O)CC(=O)[C@H]1OC(=O)CCCCCCc2ccccc21`, the inhibition was 58.1% (active). In the case of `Cn1cnc(S(=O)(=O)Nc2ccc3c(c2)OCCO3)c1` it was 5.9% (inactive); in that of `CC1=NOC(=O)/C1=C\c1ccccc1`, -7.3% (inactive); in that of `O=C(Cc1csc(Nc2nc(=S)[nH]c3ccccc23)n1)NCCCN1CCN(c2cccc(Cl)c2)CC1`, 56.9% (active).

Consider `Cc1cc(SCC(=O)c2ccccc2)nc(SCC(=O)c2ccccc2)n1`, for which the inhibition is 78.5% (active).

For `COc1ccc(/C=C/c2nnc(NC(=O)C(C)C)s2)cc1`, the inhibition is 2% (inactive). The same measure for `COc1ccc(F)cc1C(=O)COC(=O)c1n[nH]c(=O)c2ccccc12`: 3.6% (inactive); for `CC(C)(C)c1ccc(C(=O)N2CCN(CCNC(=O)C(=O)Nc3ccc(F)cc3)CC2)cc1`: -0.5% (inactive); for `COc1ccc(C(O)C(O)(C(=O)OC(C)C)c2ccc(C)cc2)cc1` (centres undefined): -2.2% (inactive). `COC(=O)C1=C(C(=O)OC)C(c2cc([N+](=O)[O-])ccc2O)c2sc(=O)[nH]c2S1` (centres undefined): the inhibition was 7.4% (inactive).

As for `CSc1ncccc1C(=O)OCC(=O)N1CCOCC1`, the inhibition is 0.7% (inactive). In the case of `COc1ccc(C2CC(c3cccs3)=NN2c2nc(C)c(C(C)=O)s2)cc1OC` (centres undefined) it was 87.5% (active); in that of `C[C@H](CO)N1C[C@H](C)[C@@H](CN(C)Cc2ccc3c(c2)OCO3)OCc2cnnn2CCCC1=O`, 2.5% (inactive).

For `COc1ccc(S(=O)(=O)N2CCN(CC(=O)N3c4ccccc4CC3C)CC2)cc1OC` (centres undefined), the inhibition was 6.4% (inactive).

Turning to `O=c1[nH]c(=S)[nH]c(O)c1/C=C1\C=Nc2ccccc21`, the inhibition was -1.2% (inactive).

As for `O=C(CC1C(=O)NCCN1Cc1ccc(-c2ccccc2)cc1)NCC1CCOCC1` (centres undefined), the inhibition was 1.1% (inactive). In the case of `O=C(CCS(=O)(=O)c1ccccc1)NC1CCCC1` it was -1.3% (inactive); in that of `O=S(=O)(c1cccc2nonc12)N1CCN(c2cccc(Cl)c2)CC1`, -11.1% (inactive); in that of `COc1ccc(-c2cn[nH]c2-c2ccc(OC)cc2)cc1`, 65.6% (active).

As for `COc1ccccc1C1=CC(=O)CCC1`, the inhibition was 47.3% (inactive). For the molecule `COC(=O)c1ccccc1NC(=O)CSc1nc2c(c(=O)[nH]1)CCC2`, the inhibition was 8.6% (inactive).

Consider `O=C(O[C@@H]1[C@H](Cc2ccccc2)NS(=O)(=O)[C@H]2C[C@@H]3C=C[C@]12O3)c1ccccc1Br`, for which the inhibition is -3.7% (inactive). As to `OC(CN=c1sc2ccccc2n1CC(O)COc1ccccc1)COc1ccccc1` (centres undefined), the inhibition was 91.1% (active). The same measure for `Cc1ccc(N(CC(=O)Nc2cc(C)cc(C)c2)S(=O)(=O)c2cccc3nonc23)cc1`: 2.1% (inactive); for `COc1ccc(NC(=O)C(c2ccncc2)n2c(=O)c(-c3cc4ccccc4[nH]3)nc3ccccc32)cc1` (centres undefined): 19.8% (inactive). The same measure for `CCOc1cc(/C=N/NC(=O)CN2CCCCC2)ccc1O`: 3.8% (inactive); for `COc1ccc(CN(C)C(=O)c2cc(-c3ccc(C)cc3C)nc3ccccc23)c(OC)c1OC`: 19.4% (inactive).

`CC1(C2CC2)NC(=O)N(CC(=O)N2CCN(c3ccccc3F)CC2)C1=O` (centres undefined): the inhibition was 2% (inactive). For `CS(=O)(=O)N(Cc1ccc(Cl)cc1)c1ccc(C(=O)NCCSCc2ccco2)cc1`, the inhibition was 95.2% (active). The same measure for `Cc1ccc(OCCC(=O)OCC(=O)N2c3ccccc3NC(=O)C2(C)C)cc1`: 3.1% (inactive). For the molecule `CCOC(=O)Cc1csc(NC(=O)CSc2nnc(-c3cccnc3)n2Cc2ccco2)n1`, the inhibition was 1% (inactive). Regarding `O=C(NCc1cccc(C(F)(F)F)c1)c1ccc2sc(COCCO)nc2c1`, the inhibition was 2.2% (inactive). As for `O=C(NCc1ccccc1)c1onc(CSc2nc3ccccc3[nH]2)c1C(=O)NCc1ccccc1`, the inhibition was -2.7% (inactive). For the molecule `CN(C(=O)CN1CCN(c2cc(-c3ccc(OCc4ccccc4)cc3)ncn2)CC1)c1ccccc1`, the inhibition is -3.7% (inactive). In the case of `Cc1cc(F)ccc1NC(=O)C(C)n1c2ccccc2c2nc(=O)cc(C)n21` (centres undefined) it was 0.1% (inactive); in that of `CCN(CC(=O)Nc1ccccc1C(=O)NC1CC1)Cc1cccs1`, -0.1% (inactive); in that of `Cc1cc(C)cc(NC(=S)NCCCN2CCOCC2)c1`, -0.8% (inactive). The same measure for `CCn1nc(C(=O)NNS(=O)(=O)c2cc(/C=C/C(=O)O)cc(OC)c2OC)c2ccccc2c1=O`: 1.1% (inactive); for `CCNC(=O)C1(C)CCCN(C(=O)c2c(C)noc2C)C1` (centres undefined): -7.3% (inactive). In the case of `Cc1ccc(NC(=O)c2cc(-c3ccc(C)o3)nc3ccccc23)nc1` it was 71.4% (active); in that of `Cc1ccc(CN(C)Cc2cc(=O)oc3cc(C)c(Cl)cc23)cc1`, -0.1% (inactive); in that of `CC(=O)c1c(C)[nH]c(C(=O)OCC(=O)Nc2c(C)cccc2C)c1C`, 2.6% (inactive). Regarding `COC(=O)[C@@]12CCCN1[C@H](c1ccc(-c3ccc(F)cc3)c(OC)c1)[C@H]1C(=O)N(C)C(=O)[C@H]12`, the inhibition was -14% (inactive).

The values above are taken from PubChem BioAssay AID651702 (NMMLSC, 2012).
